PubChem BioAssay (NCATS)
Unmarked numbers belong to inactive results. Activity calls are given as the source filed them. Calls come from the whole dose curve; as a rule, active = well fitted inhibition curve with a large enough effect; inconclusive = small, poorly fitted or top-dose-only effect; inactive = flat fitted curve, though single readings scatter.

molecular target: Luciferin 4-monooxygenase (Photinus pyralis) (UniProt P08659); assay: Primary firefly luciferase (FLuc) qHTS assay for identification of artifact compounds. (AID 1845220); conditions: purified firefly luciferase, luminescence, 5 min; series mostly up to 54.1 µM; activity change, negative = inhibition: at the top concentration; note: nearly all actives have a fitted effect of over 60% in size;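 for activity change, negative = inhibition: plate controls were DMSO vehicle for no effect and no enzyme for full effect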
In short: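 Compounds sat 15 min at room temperature with 10 uM luciferin and 10 uM ATP (pH 7.6 Tris acetate). Firefly luciferase (10 nM final) was then added, and luminescence was read 5 min later. Data normalized to no-enzyme and DMSO controls were Hill-fitted.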
Potency is the fitted concentration of half-maximal effect.

| SMILES | activity change, negative = inhibition | outcome | Potency |
| --- | --- | --- | --- |
| COCc1c(Cl)ccc2c1CC[C@H]2c1ncc[nH]1 | 3.63% | – | – |
| CC[C@@H](C)[C@@H]1OC2(C=C[C@H]1C)C[C@@H]1C[C@H](C/C=C(\C)[C@H](O[C@H]3C[C@H](OC)[C@H](O[C@H]4C[C@H](OC)[C@H](NC(C)=O)[C@H](C)O4)[C@H](C)O3)[C@H](C)/C=C/C=C3\CO[C@H]4[C@H](O)C(C)=C[C@@H](C(=O)O1)[C@@]34O)O2 (some centres undefined) | -5.27% | – | – |
| CN(C)c1cccc(Oc2cnc(Nc3cccc(O)c3)nc2)c1 | -16.6% | – | – |
| O=c1[nH]cnc2c([C@@H]3N[C@H](CO)[C@@H](O)[C@H]3O)c[nH]c12 | – | inactive | – |
| C=C(C)[C@@H]1CC=C(COC(=O)NC(=O)c2ncn3c(=O)n(C)nnc23)CC1 | -25.4% | – | – |
| C=C[C@@]1(C)CCC2C(=CCC3[C@]2(C)CCC[C@@]3(C)C(=O)O)C1 (some centres undefined) | -7.82% | – | – |
| O=C(Nc1cccc([N+](=O)[O-])c1)c1cccc(S(=O)(=O)N2CCCCCC2)c1 | 0.451% | – | – |
| OC1C=C2C3CN(Cc4cc5c(cc43)OCO5)C2CC1O (centres undefined) | 4.88% | – | – |
| CN1CCc2cc3c(cc2C(=O)Cc2cc4c(cc2C1)OCO4)OCO3 | – | inactive | – |
| CCOc1ccc(CCNC(=O)c2cc3sc(Cl)cc3n2C)cc1OCC | – | inactive | – |
| C=C1C(=O)O[C@@H]2C[C@H](C)[C@@H]3CC(=O)[C@H](O)[C@@]3(C)C[C@H]12 | -5.35% | – | – |
| COc1ccc(C2Oc3c(OC)cc(CCCO)cc3C2COC2OC(CO)C(O)C(O)C2O)cc1OC (centres undefined) | – | inactive [at 25.7 µM] | – |
| CC(C)=C[C@@H]1[C@H](CO[C@@H]2O[C@H](CO)[C@@H](O)[C@H](O)[C@H]2O)C1(C)C | 0.191% | – | – |
| C=CS(=O)(=O)NC1CCN(C(=O)CNc2cc(I)c(Cl)cc2OC)CC1 | 1.95% | – | – |
| N#Cc1cc(-c2ccnc(Nc3ccc(N4CCOCC4)cc3)n2)ccc1OC1CCOCC1 | – | inactive | – |
| CC(O)C(C)n1ncn(-c2ccc(N3CCN(c4ccc(OCC5COC(Cn6cncn6)(c6ccc(Cl)cc6Cl)O5)cc4)CC3)cc2)c1=O (centres undefined) | – | inactive | – |
| CCn1c(=O)c(-c2ccc(-c3cncs3)cc2Cl)cc2cnc(Nc3ccc(N4CCN(C)CC4)cc3)nc21 | -12.1% | – | – |
| CC(=O)O[C@]1(C(C)=O)CC[C@H]2[C@@H]3CCC4=CC(=O)CCC4=C3[C@@H](c3ccc(N(C)C)cc3)C[C@@]21C | – | inactive | – |
| Cc1c(F)ccc(C(=O)Nc2cc([N+](=O)[O-])ccc2N2CCN(C)CC2)c1Cl | -3.09% | – | – |
| CCOc1ccc(-n2c([C@@H](C)N(Cc3cccnc3)C(=O)Cc3ccc(OC(F)(F)F)cc3)nc3ncccc3c2=O)cc1 | -5.15% | – | – |

| SMILES | activity change, negative = inhibition | outcome | Potency |
| --- | --- | --- | --- |
| CC(C)(C)OC(=O)c1ncn2c1C(C)(C)Nc1ccccc1-2 | 2.85% | – | – |
| CC[C@@H](C)Nc1cc(C(=O)NC2CC3CCC(C2)N3c2ccc(C(=O)C3CC3)cn2)c(C)cc1C(N)=O (some centres undefined) | – | inactive | – |
| CCC/C=C/C=C/C1CC(O)C2(O)C(=O)OCC12 (centres undefined) | -5.6% | – | – |
| Cc1c(NC(=O)c2cc3c(s2)CCCC3)cccc1-c1cn(C)c(=O)c(Nc2ccc(C3C(=O)N(C)CCN3C)cc2)n1 (centres undefined) | – | – | 4.78 µM (active) |
| O=c1ccc2ccc(OCCCCN3CCN(c4cccc5sccc45)CC3)cc2[nH]1 | -3.75% | – | – |
| COc1cc(-c2cn(C3CCc4c(F)cccc4N(CC(F)(F)F)C3=O)nn2)ccc1-n1cnc(C)c1 (centres undefined) | – | inactive | – |
| CC1CCCC(O)CC(=O)c2c(O)cc(O)cc2CC(=O)O1 (centres undefined) | – | inactive | – |
| CC(C)(O)/C=C/C(=O)[C@](C)(O)[C@H]1[C@H](O)C[C@@]2(C)[C@@H]3CC=C4[C@@H](C[C@H](O[C@@H]5O[C@H](CO)[C@@H](O)[C@H](O)[C@H]5O)C(=O)C4(C)C)[C@]3(C)C(=O)C[C@]12C | 4.81% [at 25.7 µM] | – | – |
| O=C1Nc2ccccc2-c2nc3ccccc3c(=O)n2-c2c(O)cccc21 | -7.69% | – | – |
| C=CC(=O)N1CCN(C(=O)CNc2cc(-c3ccccc3Cl)c(Cl)cc2OC)CC1 | – | inactive | – |
| Cn1c(CO)c(-c2ccccc2)c2cc([N+](=O)[O-])ccc21 | -0.789% | – | – |
| Cc1cn2c(n1)Cc1ccc(Cl)cc1C(c1ccc(N)cc1)=N2 | -4.43% | – | – |
| CCCc1cc(C)[nH]c(=O)c1CNC(=O)c1cc(-c2ccc(N3CCN(C(C)C)CC3)nc2)cc2c1cnn2C(C)C | – | inactive | – |
| CCC(C)/C=C(C)/C=C/C1=CC2=C(Cl)C(=O)C(C)(OC(C)=O)C(=O)C2(O)C(OC)O1 (centres undefined) | -1.39% [at 25.7 µM] | – | – |
| O=C(NNc1nc2cc(F)ccc2n2cccc12)c1cnccn1 | – | inactive | – |
| Cc1ccc(NC(=O)C(C)C)cc1C1CCN(Cc2ccc(Oc3ccc(F)c(F)c3)cc2)CC1 | – | inactive | – |
| C=C1[C@@H](OC(C)=O)CC[C@@]2(C)[C@@H](OC(C)=O)[C@H](OC(C)=O)C3=C(C)C[C@H](OC(=O)C(C)CC)[C@@H]([C@@H](OC(C)=O)[C@H]12)C3(C)C (some centres undefined) | -3.04% [at 25.7 µM] | – | – |
| O=[N+]([O-])c1ccc(Oc2ccc3c(c2)CCC(c2ccccc2)O3)nc1 (centres undefined) | – | inactive | – |
| CC(C)C[C@@H](C(=O)N[C@@H](Cc1ccc(OCc2ccccc2)cc1)C(=O)NC(C)(C)C)N(C)Cc1ccc(C(C)(C)C)cc1 | -11% | – | – |
